Compounds with a hit are over-represented: about 3.4% of the library has one in this group of screens.
Ecoli rRNA inh – selective bacterial rRNA inhibition in E. coli. GFP signal change (wild-type ribosome), % (no concentration beside the values). E. coli WT GFP vs humanized-ribosome RFP mutants, fluorescence, 24 h; active compounds read low; DMSO median 0, no signal -100. 1.6% of 350,000 active;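 active means significant combined selectivity score with lowered wild-type GFP, culture density cut under 30%, mutant RFP and density less affected; inactive means any of these conditions unmet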
SIRT5 inh – blocks human SIRT5 desuccinylation of peptide; Q9NXA8; Purified SirT5, succinyl-peptide AMC, trypsin-coupled fluorescence; inhibition, % at 15 µM; 1.1% of 330,000 active; AID 652115; in the data active means inhibition above about 15%; inconclusive means no clear call, values can overlap the other calls
Target sequence (Q9NXA8 whole entry, looked up): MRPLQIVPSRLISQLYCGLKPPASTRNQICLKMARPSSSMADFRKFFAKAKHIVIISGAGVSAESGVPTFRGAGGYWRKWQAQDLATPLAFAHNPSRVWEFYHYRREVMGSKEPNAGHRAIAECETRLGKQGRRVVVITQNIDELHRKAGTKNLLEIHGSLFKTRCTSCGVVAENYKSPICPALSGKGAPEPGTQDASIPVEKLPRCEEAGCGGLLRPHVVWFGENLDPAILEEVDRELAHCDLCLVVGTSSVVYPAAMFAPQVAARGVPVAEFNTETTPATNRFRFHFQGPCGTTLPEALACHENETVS
LGR2 antag – Drosophila LGR2 receptor signaling inhibition. 0.35% of 380,000 active. AID 720647. HEK293 LGR2, CRE-luciferase, bursicon-stimulated, 4 h. inhibition, % at 9.99 µM;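 active means drop in luminescence signal, shown as inhibition above about 50% in the replicate tests, limit read from the data, passing the limit was not always enough; inconclusive means probably only some replicates passing the limit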;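 further: agonist challenge used bursicon conditioned medium at about half maximal strength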
PGC1a acetyl inh – lowers PGC1a acetylation signal in U2OS cells; AlphaScreen anti-acetyl-lysine; with virally co-expressed GCN5 acetyltransferase; inhibition, % at 15.6 µM; 0.17% of 350,000 active;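 active means every replicate shows inhibition of at least 40%; inconclusive means mean inhibition at least 40% but some replicate below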
EWS-Fli block – EWS/Fli transcriptional activity inhibition. inhibition, % at 12.6 µM. 0.67% of 350,000 active. A673 NR0B1-luciferase reporter, viability-normalised;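 active means mean inhibition of at least 50% after viability correction, with every replicate also passing that limit; inconclusive means mean reaches 50% but only one of two replicates passes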;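 further: firefly luciferase signal divided by Alamar Blue viability fluorescence both relative to DMSO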
PAX8 reporter – PAX8 transcriptional activity inhibition; 1.2% of 360,000 active; RMG-I TPO-luciferase reporter, SteadyGlo, 24 h; inhibition, % at 12.6 µM;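 active means mean replicate inhibition at least 60% with every replicate also reaching 60%; inconclusive means only one of the two criteria is met; inactive means mean below 60% and not all replicates reaching 60%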;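 further: luciferase light reporting Pax8 driven TPO promoter activity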
Hits are given with their value.

How did C[C@H](CO)N1C[C@H](C)[C@@H](CN(C)C)Oc2ccc(NS(C)(=O)=O)cc2CC1=O do in these assays?
Ecoli rRNA inh: inactive; SIRT5 inh: inactive; LGR2 antag: inactive; PGC1a acetyl inh: inactive; EWS-Fli block: inactive; PAX8 reporter: inactive

Results for Cc1ccc(S(=O)(=O)NCCNc2ccc([N+](=O)[O-])cc2)cc1 ?
Ecoli rRNA inh: -27.2; SIRT5 inh: inactive; LGR2 antag: inactive; PAX8 reporter: inactive

Results for CC1(C)CN(c2ccccc2)N(C(=O)c2ccc(C#N)cc2)C1=O ?
LGR2 antag: inactive; PGC1a acetyl inh: inactive

What do the screens show for `CCS(=O)(=O)NCC[C@H]1CC[C@H](NC(=O)Cc2ccccn2)[C@@H](CO)O1`?
Ecoli rRNA inh: inactive; SIRT5 inh: inactive; LGR2 antag: inactive; PGC1a acetyl inh: inactive; EWS-Fli block: inactive; PAX8 reporter: inactive

What do the screens show for `Cc1cc(C(=O)NCC2CCCCC2)ccc1[N+](=O)[O-]`?
Ecoli rRNA inh: inactive; SIRT5 inh: 22.0; LGR2 antag: inactive; PGC1a acetyl inh: inactive; EWS-Fli block: inactive; PAX8 reporter: inactive

Results for O=C(Nc1ccc(S(=O)(=O)N2CCCC2)cc1)c1ccc([N+](=O)[O-])o1 ?
Ecoli rRNA inh: inactive; LGR2 antag: inactive; PGC1a acetyl inh: inactive

Results for O=C(c1ccc2c(c1)OCO2)N(c1ccccc1)C1C=CS(=O)(=O)C1 (stereo not drawn) ?
PGC1a acetyl inh: inactive

What do the screens show for `COc1cc(/C=N/O)ccc1OCc1ccc(C(=O)O)cc1`?
PGC1a acetyl inh: inactive; PAX8 reporter: 94

What do the screens show for `CC=Cc1ccc2n(c1=O)C[C@@H]1[C@@H](CO)[C@H](C(=O)NCC)[C@H]2N1Cc1nccs1` (mixture of isomers)?
Ecoli rRNA inh: inactive; SIRT5 inh: inactive; LGR2 antag: inactive; EWS-Fli block: inactive; PAX8 reporter: inactive

What do the screens show for `Cc1ccc(-c2ccc([C@@H]3[C@H](CO)N4CCCCN(S(=O)(=O)c5cccc(C)c5)C[C@@H]34)cc2)cc1`?
SIRT5 inh: inactive; PGC1a acetyl inh: inactive; EWS-Fli block: inactive; PAX8 reporter: inactive

How did C[C@@H]1CCCCO[C@H](CN(C)Cc2ccc(C(=O)O)cc2)[C@H](C)CN([C@@H](C)CO)C(=O)c2cc(NS(=O)(=O)c3cccs3)ccc2O1 do in these assays?
Ecoli rRNA inh: inactive; SIRT5 inh: inactive; LGR2 antag: inactive; PGC1a acetyl inh: inactive; EWS-Fli block: inactive; PAX8 reporter: inactive

What do the screens show for `C[C@@H]1CCCCO[C@H](CN(C)S(C)(=O)=O)[C@@H](C)CN([C@@H](C)CO)C(=O)c2cc(NC(=O)Nc3ccc4c(c3)OCO4)ccc2O1`?
Ecoli rRNA inh: inactive; SIRT5 inh: inactive; LGR2 antag: inactive; PGC1a acetyl inh: inactive; EWS-Fli block: inactive

Results for CCOC(=O)CN(C)Cc1cn(C)nc1-c1ccc(Oc2ccccc2)cc1 ?
Ecoli rRNA inh: -20; SIRT5 inh: inactive; LGR2 antag: inactive; PGC1a acetyl inh: inactive; EWS-Fli block: inactive; PAX8 reporter: inactive

What do the screens show for `CCOc1ccccc1OCCCC(=O)N1CCN(S(=O)(=O)c2ccccc2C#N)CC1`?
Ecoli rRNA inh: inactive; SIRT5 inh: inactive; LGR2 antag: inactive; EWS-Fli block: inactive; PAX8 reporter: inactive

How did CN(C)CCCN(C(=O)CCOc1ccccc1)c1nc2ccc(F)cc2s1 do in these assays?
Ecoli rRNA inh: inactive; SIRT5 inh: inactive; LGR2 antag: inactive; PGC1a acetyl inh: 50; EWS-Fli block: inactive; PAX8 reporter: 86

How did C[C@H]1CCCCO[C@@H](CN(C)C(=O)Nc2ccc(F)cc2)[C@@H](C)CN([C@@H](C)CO)C(=O)c2cc(NC(=O)C3CCCCC3)ccc2O1 do in these assays?
Ecoli rRNA inh: inactive; SIRT5 inh: inactive; LGR2 antag: 66; PGC1a acetyl inh: inactive; EWS-Fli block: inactive; PAX8 reporter: inactive

Results for O=C(O)c1ccc(OCC(O)Cn2c3ccccc3c3ccccc32)cc1 (stereo not drawn) ?
Ecoli rRNA inh: -46; SIRT5 inh: 24; LGR2 antag: inactive; PGC1a acetyl inh: inactive; EWS-Fli block: inactive; PAX8 reporter: inactive

What do the screens show for `Cc1ccc(C[n+]2cc(-c3ccc(Cl)cc3)n3c2CCC3)cc1`?
Ecoli rRNA inh: -47; SIRT5 inh: inactive; LGR2 antag: inactive; PGC1a acetyl inh: inactive; EWS-Fli block: inactive; PAX8 reporter: inactive

What do the screens show for `CO[C@@H]1CN(C)C(=O)c2ccc(NC(=O)c3ccno3)cc2OC[C@H](C)NC[C@H]1C`?
Ecoli rRNA inh: inactive; SIRT5 inh: inactive; LGR2 antag: inactive; EWS-Fli block: inactive

Results for O=C(Cn1cnc2ccccc21)c1ccc(Br)cc1 ?
Ecoli rRNA inh: -28; SIRT5 inh: inactive; LGR2 antag: inactive; PGC1a acetyl inh: inactive; EWS-Fli block: inactive; PAX8 reporter: inactive

What do the screens show for `C(=N\Nc1nc(Nc2ccccc2)nc(N2CCCCC2)n1)/c1ccco1`?
Ecoli rRNA inh: -38; SIRT5 inh: inactive; LGR2 antag: inactive; EWS-Fli block: inactive; PAX8 reporter: inactive

How did CCC(=O)N[C@@H]1C=C[C@H](CC(=O)NCc2cc(F)cc(F)c2)O[C@H]1CO do in these assays?
Ecoli rRNA inh: inactive; SIRT5 inh: inactive; LGR2 antag: inactive; PGC1a acetyl inh: inactive; EWS-Fli block: inactive; PAX8 reporter: inactive

Results for COc1ccc(NS(=O)(=O)c2nnc(NC(=O)c3ccccc3F)s2)cc1 ?
Ecoli rRNA inh: -10; SIRT5 inh: inactive; LGR2 antag: inactive; PGC1a acetyl inh: inactive; EWS-Fli block: inactive; PAX8 reporter: inactive

Results for COCC(=O)N(C)C[C@H]1Oc2cc(-c3ccc(C#N)cc3)ccc2S(=O)(=O)N([C@@H](C)CO)C[C@H]1C ?
Ecoli rRNA inh: inactive; SIRT5 inh: inactive; LGR2 antag: inactive; PGC1a acetyl inh: inactive; EWS-Fli block: inactive; PAX8 reporter: inactive

What do the screens show for `CCCC#Cc1ccc([C@@H]2[C@H](CO)N3C(=O)CN(S(=O)(=O)Cc4ccccc4)C[C@@H]23)cc1`?
Ecoli rRNA inh: inactive; SIRT5 inh: inactive; LGR2 antag: inactive; PGC1a acetyl inh: inactive; EWS-Fli block: inactive

How did CC(C)c1ccc(/C=C/C(=O)N2CCc3ccccc3C2)cc1 do in these assays?
Ecoli rRNA inh: inactive; SIRT5 inh: inactive; LGR2 antag: inactive; PGC1a acetyl inh: inactive; EWS-Fli block: inactive; PAX8 reporter: 67

Results for C[C@H]1CCCCO[C@@H](CN(C)CC2CCCCC2)[C@@H](C)CN([C@@H](C)CO)C(=O)c2cc(NC(=O)CCCN(C)C)ccc2O1 ?
Ecoli rRNA inh: inactive; LGR2 antag: inactive; PGC1a acetyl inh: inactive; EWS-Fli block: inactive; PAX8 reporter: inactive

What do the screens show for `C[C@@H]1CN([C@@H](C)CO)C(=O)c2cc(NS(=O)(=O)c3cccs3)ccc2O[C@@H]1CN(C)Cc1ccc(Cl)c(Cl)c1`?
Ecoli rRNA inh: inactive; SIRT5 inh: 18; LGR2 antag: inactive; PGC1a acetyl inh: inactive; EWS-Fli block: inactive; PAX8 reporter: inactive

From PubChem BioAssay
